Assay [1] is described as follows: qHTS assay to identify small molecule agonists of the sonic hedgehog signaling (Shh) pathway (AID 1259368).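 Also: NIH/3T3-derived 3T3Gli1-Luc cells carrying a stable Gli1-driven firefly luciferase reporter; series mostly up to about 92 µM; nearly all actives have a fitted effect of over 15% in size.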 An outline of the steps:
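Quantitative high-throughput format using a Gli1-driven firefly luciferase reporter line derived from NIH/3T3 cells. After a 24 hr compound treatment at 37 C and 5% CO2, luminescence reported Gli1 response element activity.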
In general terms: qHTS replaces the single test concentration by a dilution series.

A short description of assay [2]: qHTS assay to identify small molecule antagonists of the sonic hedgehog signaling (Shh) pathway (AID 1259369). Also: nearly all actives have a fitted effect of over 45% in size. Also: potency is read from the fitted curve at half-maximal effect. An outline of the steps:
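Stable Gli1-Luc reporter NIH/3T3 clone; quantitative HTS in stimulated mode with conditioned medium. Luminescence measured after 24hr compound treatment at 37 C.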

Assay [3] addresses Estrogen receptor beta (Homo sapiens) (UniProt Q92731). Put plainly: qHTS assay to identify small molecule agonists of the estrogen receptor beta (ER-beta) signaling pathway (AID 1259377; active = well fitted activation curve with a large enough effect in the signal ratio in the repeat runs, not every such curve was filed as active; the % refers to the signal ratio). The method, boiled down: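 Measured by fluorescence intensity from a B/G FRET beta-lactamase substrate (2 h, room temperature) in ER-beta-UAS-bla HEK293T cells treated with DMSO-dissolved compounds for 16 hr at 37C and 5% CO2.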

For assay [4] the target is unchanged. Put plainly: qHTS assay to identify small molecule antagonists of the estrogen receptor beta (ER-beta) signaling pathway (AID 1259378; active = well fitted inhibition curve with a large enough effect in the signal ratio in the repeat runs, not every such curve was filed as active; the % refers to the signal ratio; also: potency is read from the fitted curve at half-maximal effect). An outline of the steps:
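ER-beta-UAS-bla HEK293T cells in 2% charcoal-stripped FBS medium treated with compound plus 1nM final 17-beta-estradiol for 16 hr at 37C. Beta-lactamase reporter read by FRET substrate fluorescence after 2 hours at room temperature.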

Assay [5] in a line: qHTS assay to identify small molecule agonists of the androgen receptor (AR) signaling pathway in the presence of an antagonist - cell viability counter screen (AID 1259379; active = well fitted curve in the direction sought with a large enough effect in the repeat runs; an effect the other way counts as inactive or inconclusive;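 also: MDA-kb2 human breast cancer cells carrying an MMTV luciferase reporter; series mostly up to about 92 µM; nearly all actives have a fitted effect of over 25% in size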). An outline of the steps: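 Nilutamide-containing (3.0uM final) MDA-kb2 cultures, 3,000 cells/well, were treated with compounds across 15 concentrations. After 16 hr at 37C with no CO2, cell viability was determined by CellTiter-Fluor fluorescence in the luciferase assay wells.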

Assay [6] in a line: qHTS assay to identify small molecule agonists of the estrogen receptor beta (ER-beta) signaling pathway - cell viability counter screen (AID 1259380; active = well fitted curve in the direction sought with a large enough effect in the repeat runs; an effect the other way counts as inactive or inconclusive; also: nearly all actives have a fitted effect of over 30% in size; also: potency is read from the fitted curve at half-maximal effect). An outline of the steps:
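Steps: plate ER-beta-UAS-bla HEK293T cells, rest 6 hr; add compounds in DMSO; incubate 16 hr at 37C, 5% CO2; add FRET substrate 2 hr; add CellTiter-Glo, wait 30 min at room temperature; read luminescence.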

Assay [7] in a line: qHTS assay to identify small molecule antagonists of the estrogen receptor beta (ER-beta) signaling pathway - cell viability counter screen (AID 1259382; active = well fitted curve in the direction sought with a large enough effect in the repeat runs; an effect the other way counts as inactive or inconclusive; also: nearly all actives have a fitted effect of over 55% in size; also: potency is read from the fitted curve at half-maximal effect). An outline of the steps:
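Viability is scored by CellTiter-Glo luminescence (30 min, room temperature) in ER-beta-UAS-bla HEK293T wells already read for reporter fluorescence. Compound exposure lasts 16 hr at 37C alongside 1nM 17-beta-estradiol in charcoal-stripped serum medium.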

In assay [8] the target is Estrogen receptor (Homo sapiens) (UniProt P03372). Put plainly: qHTS assay to identify small molecule agonists of the estrogen receptor alpha (ER-alpha) signaling pathway in the presence of an antagonist (AID 1259383). Also: nearly all actives have a fitted effect of over 15% in size. Also: potency is read from the fitted curve at half-maximal effect. As to activation: top concentration of the series differs between compounds. The method, boiled down: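 Readout was ERE-driven luciferase luminescence in VM7Luc4E2 cells, which express full-length ER-alpha endogenously. Compounds were tested at 15 concentrations for 22hr alongside 10.0nM ICI-182,780 (final concentration).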

Assay [9] in a line: qHTS assay to identify small molecule agonists or antagonists of the thyroid stimulating hormone receptor (TSHR) signaling pathway - wild type cell line counter screen (AID 1259384). The method, boiled down:
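Wild-type Hek293 cells, 800/well, 18 h at 37C, then compound with Ro20-1724 for 30 min RT. cAMP by HTRF (cAMP-d2/anti-cAMP cryptate), 1 h RT, fluorescence read. 15 concentrations, triplicates.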

For assay [10], the target named is Androgen receptor (Homo sapiens) (UniProt P10275). Put plainly: qHTS assay to identify small molecule agonists of the androgen receptor (AR) signaling pathway in the presence of an antagonist (AID 1259381). Also: nearly all actives have a fitted effect of over 15% in size. An outline of the steps:
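Reporter-gene luminescence from MDA-kb2 cells exposed 16hr at 37C (0% CO2) to 15-point compound titrations with 3.0uM final nilutamide as AR antagonist.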

Inconclusive results are not listed. Calls of active or inactive are those of the source. Unless noted, calls follow the shape of the full dose curve.

Androgen receptor (Homo sapiens), sequence (P10275 whole entry, looked up): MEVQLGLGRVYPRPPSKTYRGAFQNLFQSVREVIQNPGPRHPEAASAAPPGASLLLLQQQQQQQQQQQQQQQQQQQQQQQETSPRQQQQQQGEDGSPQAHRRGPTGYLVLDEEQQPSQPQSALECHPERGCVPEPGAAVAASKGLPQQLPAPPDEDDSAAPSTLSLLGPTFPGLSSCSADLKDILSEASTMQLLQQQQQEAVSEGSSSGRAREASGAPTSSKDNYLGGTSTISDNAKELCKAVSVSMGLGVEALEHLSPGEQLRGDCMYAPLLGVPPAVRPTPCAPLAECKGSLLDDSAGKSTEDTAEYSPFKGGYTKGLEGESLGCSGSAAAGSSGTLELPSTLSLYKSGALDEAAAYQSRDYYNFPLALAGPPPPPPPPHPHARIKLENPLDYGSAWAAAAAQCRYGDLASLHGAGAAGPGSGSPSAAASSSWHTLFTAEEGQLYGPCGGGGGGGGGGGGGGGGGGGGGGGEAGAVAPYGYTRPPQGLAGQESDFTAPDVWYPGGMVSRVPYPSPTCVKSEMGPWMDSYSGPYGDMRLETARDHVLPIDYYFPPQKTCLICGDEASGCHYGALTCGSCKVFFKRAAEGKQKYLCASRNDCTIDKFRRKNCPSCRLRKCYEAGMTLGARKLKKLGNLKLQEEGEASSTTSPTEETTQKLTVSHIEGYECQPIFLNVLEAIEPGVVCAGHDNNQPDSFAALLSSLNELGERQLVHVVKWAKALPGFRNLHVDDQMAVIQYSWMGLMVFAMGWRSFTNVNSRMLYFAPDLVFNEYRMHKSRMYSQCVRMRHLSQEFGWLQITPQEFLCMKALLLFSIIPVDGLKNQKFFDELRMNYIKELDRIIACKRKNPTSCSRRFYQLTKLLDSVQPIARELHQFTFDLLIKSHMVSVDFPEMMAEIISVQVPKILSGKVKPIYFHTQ
Estrogen receptor beta (Homo sapiens), sequence (Q92731 whole entry, looked up): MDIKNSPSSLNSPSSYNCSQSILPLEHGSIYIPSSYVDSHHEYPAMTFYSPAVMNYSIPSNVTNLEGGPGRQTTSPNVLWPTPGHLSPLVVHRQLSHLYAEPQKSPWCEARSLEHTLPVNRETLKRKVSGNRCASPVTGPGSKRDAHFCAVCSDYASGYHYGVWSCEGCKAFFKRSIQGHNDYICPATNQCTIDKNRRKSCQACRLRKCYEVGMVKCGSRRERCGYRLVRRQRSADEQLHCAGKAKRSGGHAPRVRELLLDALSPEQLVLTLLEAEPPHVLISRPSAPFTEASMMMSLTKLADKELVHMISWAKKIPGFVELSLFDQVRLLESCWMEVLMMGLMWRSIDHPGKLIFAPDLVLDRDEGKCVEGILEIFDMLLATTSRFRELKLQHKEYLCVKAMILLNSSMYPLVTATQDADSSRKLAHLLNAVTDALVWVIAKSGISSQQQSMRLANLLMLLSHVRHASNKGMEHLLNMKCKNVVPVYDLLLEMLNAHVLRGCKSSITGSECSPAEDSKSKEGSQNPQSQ
Estrogen receptor (Homo sapiens), sequence (P03372 whole entry, looked up): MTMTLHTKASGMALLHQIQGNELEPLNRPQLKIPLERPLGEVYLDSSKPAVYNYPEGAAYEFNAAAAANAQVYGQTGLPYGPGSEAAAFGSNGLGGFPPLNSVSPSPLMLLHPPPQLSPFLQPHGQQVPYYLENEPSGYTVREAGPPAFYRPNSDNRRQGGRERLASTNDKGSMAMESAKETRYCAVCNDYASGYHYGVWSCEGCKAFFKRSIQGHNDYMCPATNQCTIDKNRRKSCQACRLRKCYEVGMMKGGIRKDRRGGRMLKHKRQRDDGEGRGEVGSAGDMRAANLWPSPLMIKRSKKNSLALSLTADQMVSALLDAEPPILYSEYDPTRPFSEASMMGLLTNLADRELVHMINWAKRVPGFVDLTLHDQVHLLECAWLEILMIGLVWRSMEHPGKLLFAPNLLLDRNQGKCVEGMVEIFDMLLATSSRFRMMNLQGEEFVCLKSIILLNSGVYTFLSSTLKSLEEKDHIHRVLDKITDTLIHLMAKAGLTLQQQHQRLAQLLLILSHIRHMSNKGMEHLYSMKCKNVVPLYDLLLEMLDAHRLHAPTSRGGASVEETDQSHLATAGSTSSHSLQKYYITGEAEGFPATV

Take `COc1cc(C(=O)NCCCCCC(=O)O)cc(OC)c1OC`: the Potency result in assay [1], in assay [2], in assay [3], in [4], in assay [5] and in assay [6] was “inactive” each time. For the same compound, the Potency entry in assay [7] and in [8] was “inactive” in each case. Besides, the outcome in assay [9] was inactive.

As to `CC(C)(C)CC(=O)OCC(=O)[C@@]1(O)CC[C@H]2[C@@H]3CCC4=CC(=O)C=C[C@]4(C)[C@H]3[C@@H](O)C[C@@]21C`, the Potency entry in [1], in assay [3], in assay [5] and in [8] was “inactive” throughout. Moreover, the Potency in [2] is 6.68 µM (active); in assay [4] it was 26.6 µM (active); in [6], 8.41 µM (active). Moreover, the call in [9] was inactive.

`COC(=O)CCS`: the Potency entry in assay [1], in assay [2], in [3], in [4], in [5] and in assay [6] was “inactive” in each case. In addition, the Potency result in [7] and in [8] was “inactive” throughout. Moreover, the compound was called inactive in [9].

For the compound `O=C1Cc2ccccc2N1c1c(Cl)cccc1Cl`, the Potency result in [1], in assay [2], in assay [3], in assay [10], in assay [7] and in assay [8] was “inactive” throughout. Also, the Potency is 54.5 µM (active) in assay [4] and 19.3 µM (active) in assay [6]. Also, in assay [9], the result was inactive.

With `CC[N+](CC)(CCNC(=O)C(=O)NCC[N+](CC)(CC)Cc1ccccc1Cl)Cc1ccccc1Cl`, the Potency result in assay [1], in assay [2], in assay [3], in [4], in assay [5] and in assay [6] was “inactive” throughout. Besides, the Potency result in assay [7] and in [8] was “inactive” in each case.

For `C[C@@H]1CN(CCCn2c3ccccc3c3ccccc32)C[C@H](C)N1`, the Potency entry in assay [1] and in [3] was “inactive” each time. Further, the Potency was 10.6 µM (active) in assay [2], 13.3 µM (active) in assay [4], 10.6 µM (active) in assay [6] and 11.9 µM (active) in assay [7]. Moreover, the compound was classed as inactive in assay [9].

Consider `Nc1ncnc2c1ncn2[C@H]1CC[C@@H](CO)O1`, for which the Potency entry in assay [1], in assay [2], in assay [3], in assay [4], in assay [5] and in [6] was “inactive” throughout. The Potency entry in [7] and in assay [8] was “inactive” in each case. Moreover, the compound was classed as inactive in assay [9].

On to `CC1(C)O[C@@H]2C[C@H]3[C@@H]4C[C@H](F)C5=CC(=O)C=C[C@]5(C)[C@H]4[C@@H](O)C[C@]3(C)[C@]2(C(=O)CO)O1`, for which the Potency result in assay [1], in [2], in assay [3], in assay [4], in assay [5] and in [6] was “inactive” each time. Besides, the Potency result in assay [7] is “inactive”. The compound was called inactive in [9].

With `Cc1[nH]cnc1CN1CCc2c(c3ccccc3n2C)C1=O`, the Potency result in assay [1], in assay [2], in assay [3], in assay [4], in assay [5] and in assay [6] was “inactive” each time. For the same compound, the Potency entry in assay [7] was “inactive”. In addition, in assay [9], the compound was called inactive.

With `CCCCCCCCCI`, the Potency result in assay [1], in [2], in assay [3], in assay [4], in assay [5] and in assay [6] was “inactive” throughout. Further, the Potency result in assay [7] was “inactive”. Besides, in assay [9], the compound was classed as inactive.

`CCC(C)COC(=O)CC(C)C` (stereo not given): the Potency entry in [1], in [2], in assay [3], in assay [4], in [5] and in assay [8] was “inactive” in each case. Further, the Potency in [6] was 30.6 µM (active). Moreover, in assay [9], the call was inactive.

Take `C[C@@H](O)[C@H]1C(=O)N2C(C(=O)O)=C([C@H]3CCCO3)S[C@H]12`: the Potency result in [1], in [2], in assay [3], in [4], in [5] and in assay [6] was “inactive” each time. Besides, the Potency entry in assay [10], in assay [7] and in assay [8] was “inactive” throughout. Besides, the compound was classed as inactive in [9].

As for `CO/N=C(/C(=O)N[C@@H]1C(=O)N2C(C(=O)O)=C(COC(N)=O)CS[C@H]12)c1ccco1`, the Potency result in [1], in assay [2], in [3], in assay [4], in [5] and in assay [6] was “inactive” throughout. Moreover, the Potency entry in assay [7] was “inactive”. Further, in assay [9], the compound was called inactive.

Consider `C[C@H]1C[C@H](O)c2ccsc2S1(=O)=O`, for which the Potency entry in [1], in assay [2], in assay [3], in [4], in assay [5] and in assay [6] was “inactive” in each case. Further, the Potency result in assay [10] and in assay [7] was “inactive” in each case. In assay [9], the outcome was inactive.

As for `Cc1cc(C)c(N)cc1C`, the Potency entry in assay [1], in assay [2], in assay [3], in [4], in [5] and in [6] was “inactive” throughout. The Potency result in [7] and in assay [8] was “inactive” throughout. The compound was classed as inactive in assay [9].

As for `OC1(c2ccccc2)CCNCC1`, the Potency result in assay [1], in [2], in assay [3], in assay [4], in assay [5] and in assay [6] was “inactive” throughout. The Potency entry in assay [10] and in [7] was “inactive” throughout. For the same compound, the compound was classed as inactive in assay [9].

For the compound `O=C(/C=C/c1ccccc1)OCCc1ccccc1`, the Potency entry in assay [1], in [2], in [3], in [5], in [6] and in [10] was “inactive” throughout. Besides, the Potency entry in assay [7] is “inactive”. The Potency in assay [8] was 3.44 µM (active). The result in [9] was inactive.

Turning to `FC(F)(F)c1ccccc1Cl`, the Potency entry in assay [1], in assay [2], in [3], in assay [5], in assay [6] and in assay [7] was “inactive” throughout.

As to `O=C=Nc1cccc(C(F)(F)F)c1`, the Potency entry in [1], in assay [2], in assay [3], in assay [5], in [10] and in [7] was “inactive” in each case. In assay [8], the Potency result was “inactive”. Further, the Potency in assay [6] was 30.4 µM (active). The compound was classed as inactive in assay [9].

With `CC(C)=CCC/C(C)=C/CC/C(C)=C/CCC(=O)OC/C=C(\C)CCC=C(C)C`, the Potency result in assay [1], in [2], in assay [3], in [5], in assay [6] and in assay [7] was “inactive” each time. Further, the Potency entry in [8] is “inactive”. Moreover, the compound was classed as inactive in assay [9].

On to `OC[C@H]1O[C@@H](n2cnc3c(=S)nc[nH]c32)[C@H](O)[C@@H]1O`, for which the Potency result in [1], in assay [2], in [3], in assay [5] and in assay [8] was “inactive” each time. The Potency in assay [6] was 2.11 µM (active). Further, the compound was classed as inactive in assay [9].

Regarding `Cc1ccc(CO)cc1`, the Potency entry in assay [1], in [2], in assay [3], in [5], in [6] and in assay [7] was “inactive” each time. Also, the Potency result in assay [8] is “inactive”. The result in [9] was inactive.

With `C=C/C(C)=C/C/C=C(\C)CCC=C(C)C`, the Potency entry in assay [1], in assay [3], in assay [5], in [7] and in assay [8] was “inactive” each time. For the same compound, in assay [2], the Potency was 27.3 µM (active). Also, the compound was called inactive in [9].

As for `C=C1CCC2CC1C2(C)C` (stereo not given), the Potency entry in assay [1], in assay [2], in assay [3], in assay [5], in assay [6] and in assay [7] was “inactive” in each case. For the same compound, the compound was classed as inactive in assay [9].

Regarding `C=Cc1ccc(S(=O)(=O)O)cc1`, the Potency entry in [1], in assay [3], in assay [5], in [6], in [7] and in [8] was “inactive” in each case. Further, the Potency in assay [2] is 61.1 µM (active). For the same compound, the compound was called inactive in assay [9].

(Values after PubChem BioAssay (Tox21).)
